The source of these data is PubChem BioAssay (NCATS).

Results filed as inconclusive are left out. Activity calls are given as the source filed them. The call rests on the fitted dose curve; in most records, active means well fitted curve in the direction sought with a large enough effect; inconclusive means small, poorly fitted or top-dose-only effect, or another doubt; inactive means no such curve, though single readings can be large; an effect the other way counts as inactive or inconclusive.

Assay [1] in a line: HPAF-II Cancer Cell Toxicity qHTS against the NCATS CANVASS Library (AID 1347346). Further: nearly all actives have a fitted effect of over 55% in size. Further: potency means the concentration at half of the fitted maximal effect. An outline of the steps:
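HPAF-II cells were seeded at 1000 cells/well, allowed to settle for 4 h at 37 degrees C, then exposed to compounds in an 11-point series for 72 h. Viability was read by CellTiter-Glo luminescence.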

The nature of assay [2]: HPAF-II 24hr Apoptosis Induction qHTS against the NCATS CANVASS Library (AID 1347356). An outline of the steps:
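HPAF-II cells (500/well) in DMEM + 10% FBS were treated with an 11-point compound series for 24 hours at 37 degrees C. Caspase-3/7 activity was then read by Caspase-Glo DEVD luminescence after 15 min.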

The nature of assay [3]: HEK293 18hr Apoptosis Induction qHTS against the NCATS CANVASS Library (AID 1347357). An outline of the steps: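 HEK293 cells (500/well, DMEM + 10% FBS) treated with an 11-point series for 18 h at 37 degrees C. Caspase-3/7 activity read by Caspase-Glo luminescence after 15 min at room temperature.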
Assay [4] in a line: HPAF-II 12hr Apoptosis Induction qHTS against the NCATS CANVASS Library (AID 1347358). An outline of the steps: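 HPAF-II cells (500/well, DMEM + 10% FBS) were exposed to compounds for 12 hours at 37 degrees C. Caspase-3/7 activity was then read by Caspase-Glo 3/7 luminescence after 15 min at room temperature.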
Assay [5] can be described thus: HPAF-II 18hr Apoptosis Induction qHTS against the NCATS CANVASS Library (AID 1347360). An outline of the steps: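 HPAF-II cells at 500/well were exposed for 18 h at 37 C to an 11-point compound series. Caspase-3/7 activity was read by Caspase-Glo luminescence after 15 min at RT.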
A short description of assay [6]: HEK293 12hr Apoptosis Induction qHTS against the NCATS CANVASS Library (AID 1347361). An outline of the steps: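 HEK293 cells (500/well) were exposed to an 11-point qHTS concentration series for 12 hours at 37 degrees C. Caspase-3/7 activity was then read by DEVD-substrate luciferase luminescence after 15 min at room temperature.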
Assay [7] concerns NAD(P)H diaphorase (Clostridium kluyveri). Kind of assay: Diaphorse counterscreen qHTS: Assay Interference Panel against the NCATS CANVASS Library (AID 1347362). The gist of the method:
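Clostridium kluyveri diaphorase in PBS with 0.01% Tween-20 was preincubated 15 min at room temperature in the dark with compounds (11-point series). Resorufin fluorescence (ex 525/20, em 598/25) was read 5 min after adding resazurin/NADH.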

Assay [8] concerns the target Luciferin 4-monooxygenase (Photinus pyralis) (UniProt P08659). Description: Firefly luciferase counterscreen qHTS: Assay Interference Panel against the NCATS CANVASS Library (AID 1347363). Further: series mostly up to about 57 µM. The gist of the method:
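Purified P. pyralis luciferase was added to compounds (11-point series) preincubated 15 min at room temperature with substrate containing 0.013 mM D-luciferin and 0.013 mM ATP; luminescence was read after 5 min.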

A short description of assay [9]: MCF7 Cancer Cell Toxicity qHTS against the NCATS CANVASS Library (AID 1347369). An outline of the steps: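 MCF7 cells (500/well) were exposed 72 h at 37 °C to compounds in an 11-point series. Viability was read as ATP content by CellTiterGlo luminescence.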
A short description of assay [10]: qHTS for ATAD5 Antagonist screened against the NCATS CANVASS Library (AID 1347370).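 Further: HEK293T cells carrying an ATAD5 luciferase reporter co-treated with 10 µM 5-fluorouridine; series mostly up to about 46 µM; nearly all actives have a fitted effect of over 65% in size.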 The gist of the method:
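HEK293T cells with a stably integrated ATAD5-controlled luciferase reporter were exposed to compounds (11-pt) alongside 10 uM 5-fluorouridine as ATAD5 stabilizer for 16hr at 37C. Viability was read by CellTiter-Fluor fluorescence, then ATAD5 by luminescence.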

The nature of assay [11]: J3T Cancer Cell Toxicity qHTS against the NCATS CANVASS Library (AID 1347371). Further: potency means the concentration at half of the fitted maximal effect. The gist of the method: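 J3T dog glioma cells (500 cells/well) were exposed to compounds in an 11-point series for 72 hr at 37C, 5% CO2. Cytotoxicity was read as ATP content by CellTiterGlo luminescence.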
For assay [12], the target named is Nuclear receptor subfamily 1 group I member 3 (Homo sapiens) (UniProt Q14994). Description: qHTS for Constitutive Androstane Receptor (CAR) Antagonist screened against the NCATS CANVASS Library (AID 1347372).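 Further: cells stimulated with 50 nM CITCO agonist so inhibition reflects antagonism; series mostly up to about 46 µM.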 The gist of the method: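 HepG2 cells stably carrying hCAR and a CYP2B6-2.2kb luciferase reporter were exposed to compounds plus 50 nM CITCO for 24hr at 37C. CAR activity was read by ONE-Glo luminescence, with viability measured first by CellTiter-Fluor.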

Assay [13] has the same target. Description: qHTS for Constitutive Androstane Receptor (CAR) Agonist screened against the NCATS CANVASS Library (AID 1347373).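 Further: every well also contained 1.5 µM PK11195 alongside the test compound.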 The gist of the method: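 HepG2 cells stably expressing hCAR and a CYP2B6-2.2kb luciferase reporter were treated for 24hr at 37C with compounds (11-point qHTS) in the presence of 1.5uM PK11195. Reporter activation was read by ONE-Glo luminescence.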

The nature of assay [14]: qHTS for Hypoxia signaling pathway (HIF-1) agonists against the NCATS CANVASS Library (AID 1347375). An outline of the steps:
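HRE-bla ME-180 cells (beta-lactamase reporter under hypoxia responsive element) in 0.5% dialyzed FBS medium, 5 h at 37C, then compound 17 h, 11-point qHTS series. CCF4-AM FRET substrate 2 h RT; 460/530 nm emission read.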

Assay [15] in a line: 10-beta competent E. coli microbial cell viability qHTS against the NCATS CANVASS Library (AID 1347376). Further: series mostly up to about 46 µM. The gist of the method:
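10-beta competent E. coli (0.9 OD culture diluted to 0.2 OD) exposed to compounds in an 11-point qHTS series, incubated overnight at 37C, 5% CO2. Viability read as ATP by BacTiter-Glo luminescence after 20 min at room temperature.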

Assay [16] can be described thus: Cytotoxicity qHTS for assessment of Hepg2 cells membrane integrity screened against the NCATS CANVASS Library (AID 1347387). The gist of the method: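 HepG2 cells (2000/well) attached overnight at 37C, then received compounds in an 11-point series at 0.59 nM - 46 uM final for 5 hr. LDH release was detected fluorometrically (ex 560/em 590 nm) with CytoTox-ONE reagent after 10 min at room temperature.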

Assay [17] is described as follows: qHTS for Activators of p53 Stress Response Pathway screened against the NCATS CANVASS Library (AID 1347388). An outline of the steps: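 p53RE-bla HCT-116 cells (4000/well) were plated 5 h at 37C, exposed to compounds for 16 h at 37C over an 11-point concentration series, then loaded with CCF4 for 2 h at room temperature; 460/530 nm emission ratio read.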
Assay [18] can be described thus: qHTS for activators of dead-cell proteases activity screened against the NCATS CANVASS Library (AID 1347392).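 Further: luminescence from protease leaking out of membrane-damaged cells cleaving impermeant substrate; rising signal means more cytotoxicity.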 The gist of the method: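 HepG2 cells (2000/well) attached 18 h at 37C, then exposed 5 h to compounds (11-point qHTS). Dead-cell protease activity read as luminescence from cell-impermeant AAF-aminoluciferin substrate after 15 min at room temperature.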

Assay [19] is described as follows: Viability qHTS for inhibitors of the SERCaMP assay screened against the NCATS CANVASS Library (AID 1347400). Further: series mostly up to about 92 µM; nearly all actives have a fitted effect of over 70% in size. An outline of the steps:
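SH-SY5Y-GLuc SERCaMP MJH297-derived cells (1000 cells/well) were pre-incubated 4 h at 37C, then exposed to compounds for 48 h. Viability was read as CellTiter-Glo luminescence; bortezomib served as positive control.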

Sequence of Luciferin 4-monooxygenase (Photinus pyralis) (P08659 whole entry, looked up): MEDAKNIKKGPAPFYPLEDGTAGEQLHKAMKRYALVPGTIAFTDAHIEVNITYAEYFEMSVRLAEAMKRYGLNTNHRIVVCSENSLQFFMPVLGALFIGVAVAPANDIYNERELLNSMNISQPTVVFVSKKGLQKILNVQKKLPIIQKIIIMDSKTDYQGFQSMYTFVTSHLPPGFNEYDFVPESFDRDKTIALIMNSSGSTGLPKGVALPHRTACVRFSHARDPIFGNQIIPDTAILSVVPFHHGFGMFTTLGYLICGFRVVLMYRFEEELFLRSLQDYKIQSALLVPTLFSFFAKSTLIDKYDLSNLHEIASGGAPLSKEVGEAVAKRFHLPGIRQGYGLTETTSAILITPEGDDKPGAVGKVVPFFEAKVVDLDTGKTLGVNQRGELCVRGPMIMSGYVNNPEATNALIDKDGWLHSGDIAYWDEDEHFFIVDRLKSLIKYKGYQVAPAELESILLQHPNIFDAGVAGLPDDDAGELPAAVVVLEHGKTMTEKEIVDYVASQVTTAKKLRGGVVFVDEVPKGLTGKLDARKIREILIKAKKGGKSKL
Sequence of Nuclear receptor subfamily 1 group I member 3 (Homo sapiens) (Q14994 whole entry, looked up): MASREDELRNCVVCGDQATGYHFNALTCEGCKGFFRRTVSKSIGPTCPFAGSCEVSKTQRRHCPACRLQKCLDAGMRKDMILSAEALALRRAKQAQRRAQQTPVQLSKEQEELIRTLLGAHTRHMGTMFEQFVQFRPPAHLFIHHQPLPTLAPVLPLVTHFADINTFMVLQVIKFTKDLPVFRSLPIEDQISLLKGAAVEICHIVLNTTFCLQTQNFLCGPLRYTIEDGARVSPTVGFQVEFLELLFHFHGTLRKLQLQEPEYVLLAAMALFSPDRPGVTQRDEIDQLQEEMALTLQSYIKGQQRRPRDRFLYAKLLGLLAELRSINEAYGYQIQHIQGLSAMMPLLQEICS

On to `C[C@@]12CCC[C@@](C)(C(=O)O)[C@H]1CC[C@@]13C[C@@H](CC[C@H]12)[C@](C)(O)C3`, for which the Potency entry in [1], in [3], in assay [4], in [5], in [7] and in [8] was “inactive” throughout. The Potency result in assay [9], in assay [10], in assay [11], in assay [12], in [13] and in assay [17] was “inactive” in each case. Also, the Potency result in [18] and in assay [19] was “inactive” throughout. Further, the result in assay [2], in assay [6], in assay [14], in [15] and in [16] was inactive.
Consider `C/C=C/[C@H]1[C@H]2C(=O)c3c(O)c(C)c(O)c(C)c3[C@]1(C(=O)O)C(=O)C=C2C`, for which the Potency result in assay [1], in assay [3], in assay [4], in assay [5], in assay [7] and in assay [8] was “inactive” in each case. The Potency entry in assay [9], in assay [10], in assay [11], in assay [12], in [13] and in assay [17] was “inactive” in each case. Moreover, the Potency entry in assay [18] and in [19] was “inactive” throughout. Further, the outcome in assay [2], in assay [6], in assay [14], in assay [15] and in assay [16] was inactive.
Take `O=c1cc(-c2ccc(O)cc2)oc2cc(O)c([C@@H]3OC(CO)[C@H](O)[C@@H](O)[C@H]3O)c(O)c12` (some centres undefined): the Potency entry in assay [1], in assay [3], in [4], in [5], in [7] and in assay [8] was “inactive” throughout. In addition, the Potency result in assay [9], in assay [10], in assay [11], in assay [12], in [13] and in [17] was “inactive” in each case. The Potency entry in assay [18] and in assay [19] was “inactive” each time. In addition, the outcome in assay [2], in assay [6], in assay [14], in assay [15] and in assay [16] was inactive.
For the compound `C=C1C[C@]23C=CC(=O)[C@@](C)(CCCC(C)C(=O)N[C@@H](CO)C(=O)O)[C@@H]2C[C@@H]1CC3` (some centres undefined), the Potency result in assay [1], in assay [3], in [4], in [5], in assay [7] and in [8] was “inactive” each time. Besides, the Potency result in assay [9], in assay [10], in assay [11], in assay [12], in assay [13] and in [17] was “inactive” each time. Further, the Potency entry in [18] and in assay [19] was “inactive” each time. Also, the compound was classed as inactive in assay [2], in assay [6], in assay [14], in assay [15] and in assay [16].
In the case of `C[C@@]12CCC[C@@](C)(C(=O)OP(=O)(O)OC[C@H]3O[C@@H](n4cnc5c(N)ncnc54)[C@H](O)[C@@H]3O)[C@H]1C[C@@H](O)[C@@]13C[C@@H](CC[C@@H]21)[C@](C)(O)C3`, the Potency in [1] was 4.73 µM (active); in assay [11], 16.6 µM (active). In addition, the result in assay [2], in [6], in assay [14], in assay [15] and in [16] was inactive. Moreover, the Potency result in assay [3], in assay [4], in [5], in [7], in [8] and in assay [9] was “inactive” in each case. Besides, the Potency result in assay [10], in assay [12], in assay [13], in assay [17], in assay [18] and in assay [19] was “inactive” throughout.
On to `CN1C(=O)C(=O)N2C(=C[C@]3(c4c[nH]c5ccccc45)c4ccccc4N[C@H]23)C1=O`, for which the Potency result in [1], in assay [3], in assay [4], in assay [5], in [7] and in assay [8] was “inactive” throughout. Also, the Potency entry in assay [9], in assay [10], in [11], in assay [12], in assay [13] and in assay [17] was “inactive” each time. Also, the Potency entry in [18] and in assay [19] was “inactive” in each case. In addition, the compound was called inactive in [2], in assay [6], in [14], in assay [15] and in [16].
